Bioassay records as filed in PubChem BioAssay.
Nrf2 activator = qHTS of Nrf2 Activators; Potency, µM (highest dose often 46.1 µM), actives largely listed as activators; AREc32 ARE-luciferase reporter (MCF7-derived line), luminescence, 24 h; AID 624171, 2012; actives 0.31% (n = 410,000); further: nearly all actives have a fitted effect of over 65% in size
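Reporter line AREc32 (ARE-Fluc), seeded overnight in OPTI-MEM with 5% FBS; compound pin-transferred, 24 hr at 37 deg C, 5% CO2; luminescent read-out.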
A549 viability = Nrf2 qHTS screen for inhibitors: counterscreen for cytotoxicity | A549 ARE-Fluc cells, CellTiter-Fluor viability, 18-24 h | Potency, µM (doses to about 46 µM), actives largely listed as inhibitors | actives 0.16% (n = 390,000)
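Cytotoxicity counterscreen: CellTiter-Fluor fluorescence was measured in A549 ARE_Fluc cells after 18-24 h of compound exposure in a concentration series. The subsequent BugLite luminescent read reports ARE-luciferase activity.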
ATXN2 expr inh = Primary qHTS for Inhibitors of ATXN expression | HEK-293 ATXN2-luciferase reporter, luminescence, 24 h | Potency, µM (highest dose often 57 µM), usual class: inhibitors | actives 0.72% (n = 360,000) | AID 1745845, 2022; further: nearly all actives have a fitted effect of over 55% in size
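ATXN2-luciferase reporter cells (luciferase flanked by upstream and downstream ATXN2 gene portions) were treated 24 h at 37 °C with compounds at up to 57 uM. SteadyGlo luminescence gave expression; GF-AFC fluorescence gave viability.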
ATXN viability = Viability Counterscreen for Primary qHTS for Inhibitors of ATXN expression. S2 cells (HEK-293 line with an ATXN2-luciferase reporter) viability, CellTiter-Fluor protease fluorescence, 24 h. Potency, µM (top dose mostly 56.7 µM), usual class: cytotoxic. actives 0.49% (n = 400,000). AID 651635, 2014; further: nearly all actives have a fitted effect of over 40% in size
Nrf2 block = Nrf2 qHTS screen for inhibitors; Potency, µM (titrated, usually from 46 µM), most hits filed as inhibitors; actives 2.1% (n = 360,000); A549 ARE-Fluc reporter, luciferase luminescence, 18-24 h; AID 504444, 2011; further: nearly all actives have a fitted effect of over 60% in size
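Nrf2 activity is the BugLite luminescence, read 15 min after reagent at room temperature, following CellTiter-Fluor cytotoxicity readout (30 min, 37C). Compound titrations were applied for 18-24 h to 5000 A549 ARE_Fluc cells/well in 5% FBS OPTI-MEM.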
Each line names hits and unclear results; the compound was inactive in the other large screens. Only some compounds are listed: those with a hit (about 2.9% of all), similar ones and a draw of the others. The call rests on the fitted dose curve; in most records, active means well fitted curve in the direction sought with a large enough effect; inconclusive means small, poorly fitted or top-dose-only effect, or another doubt; inactive means no such curve, though single readings can be large; an effect the other way counts as inactive or inconclusive.

O=[N+]([O-])c1cc(Cl)ccc1N1CCCC1	none
Cc1cccc(C)c1NC(=O)c1nc(S(=O)(=O)Cc2ccccc2)ncc1Cl	Nrf2 activator inconclusive, ATXN2 expr inh inconclusive, ATXN viability inconclusive, Nrf2 block inconclusive
COc1ccc(CCNc2ccc(N3C(=O)CC(C)C3=O)cc2[N+](=O)[O-])cc1OC (stereo not drawn)	ATXN viability inconclusive, Nrf2 block 14.6µM
C/C(=N\NC(=O)CSCc1ccc([N+](=O)[O-])cc1)c1ccccc1	Nrf2 block inconclusive (no result: ATXN viability)
CCOC(=O)c1ccc(NC(=S)N(CCN(C)C)C(C)c2ccncc2)cc1 (stereo not drawn)	ATXN viability inconclusive (no result: ATXN2 expr inh)
CC(C)C(=O)NC(Nc1cccc2cccnc12)C(Cl)(Cl)Cl (stereo not drawn)	none
CN(C(=O)/C=C/c1ccc2c(c1)OCO2)c1ccccc1	Nrf2 block inconclusive
CC1CCc2onc(C(=O)N3CCN(c4cccc(C(F)(F)F)c4)CC3)c2C1 (stereo not drawn)	Nrf2 block 21µM (no result: ATXN2 expr inh, ATXN viability)
COc1ccc(C(=O)Nc2ccc(O)c3c(=O)cc(-c4cccc(Cl)c4)oc23)cc1	ATXN viability 4.47µM, Nrf2 block inconclusive
COc1ccccc1-n1cnc2c(c1=O)c1nc3ccccc3nc1n2-c1ccc(C)c(C)c1	A549 viability inconclusive, Nrf2 block 5.8µM (no result: ATXN2 expr inh)
CC(NS(=O)(=O)c1ccc(Cl)c(Cl)c1)C(=O)Nc1cccnc1 (stereo not drawn)	none
CCOc1ccccc1NC(=O)CSc1nc2ccccc2c2nc(CCn3cncc3C)nn12	ATXN viability 28µM (no result: Nrf2 block)
Cc1ccc(S(=O)(=O)/N=C(\Sc2ccccc2)c2ccccc2)cc1	ATXN2 expr inh 20µM, ATXN viability inconclusive
COc1ccc(OC)c(C2=Nn3c(nnc3C3CCCCC3)SC2)c1	ATXN viability inconclusive, Nrf2 block 21µM
CN(C(=O)c1cccc(NC(=O)Cc2cccc(NC(=O)C3CCCN(C(=O)C4CCCC4)C3)c2)c1)C1CCC1 (stereo not drawn)	Nrf2 block inconclusive
O=C(Nc1ccccc1)N1CCN(c2cccc(C(F)(F)F)c2)CC1	Nrf2 block 23µM
CC[n+]1c(/C=C(\C)SC)sc2ccccc21	Nrf2 block 20.6µM
CCOC(=O)c1ccc(CNC(=O)CSc2nc(NC(=O)c3ccccc3)c3c(C)c(C)oc3n2)cc1	Nrf2 block inconclusive
COc1ccccc1C(=O)COC(=O)C1(C)CC1(Cl)Cl (stereo not drawn)	none
CCOC(=O)c1c(NC(=O)c2c(Br)cnn2C)c(C#N)nn1-c1ccccc1	ATXN2 expr inh inconclusive, Nrf2 block 18µM
Cc1ccc(C(=O)n2nc(-c3ccco3)nc2NCc2cccs2)cc1	Nrf2 block 8.2µM
Fc1ccc(-c2nnc3ccc(N4CCc5ccccc5C4)nn23)cc1	ATXN2 expr inh 32µM, Nrf2 block inconclusive (no result: ATXN viability)
Cc1cncn1CCc1nc2c3ccccc3nc(SCC(=O)Nc3ccc(F)cc3)n2n1	none (no result: Nrf2 block)
CCCCc1c(-c2ccccc2OC)ncn1Cc1ccc(Cl)cc1	ATXN2 expr inh inconclusive, ATXN viability inconclusive (no result: A549 viability, Nrf2 block)
COc1ccc([N+](=O)[O-])cc1NC(=O)c1ccco1	Nrf2 activator 3.2µM
COc1cc(OC)cc(-c2nc3ccccc3c(=O)n2OC(=O)c2ccc(Br)cc2)c1	none
CCOC(=O)c1ccccc1N/C=C/C(=O)c1ccccc1	Nrf2 activator 10µM, Nrf2 block inconclusive
COC(=O)CCNC(=O)Cc1c(C)n(C(=O)c2ccc(Cl)cc2)c2ccc(OC)cc12	none
CCCCN(C)C(=O)c1ccc(Nc2nc(C(N)Cc3ccc(C(F)(F)F)cc3)cs2)nc1 (stereo not drawn)	ATXN viability 31.6µM (no result: A549 viability, Nrf2 block)
CCc1ccc(/C=C/c2c[nH]c3ccccc23)[n+](CC)c1	A549 viability inconclusive, ATXN viability inconclusive, Nrf2 block 6.51µM
COc1ccc(S(=O)(=O)N2CCC[C@H]2C(=O)N2CCC[C@H]2C(=O)NCc2ccc(F)cc2F)cc1C	ATXN2 expr inh inconclusive, ATXN viability 25µM (no result: A549 viability, Nrf2 block)
